Bioassay records: PubChem, National Center for Advancing Translational Sciences (NCATS)
Most compounds without a hit are left out; they make up all but 2.6% or so of the library.
Cruzain inh noDet – qHTS Assay for Promiscuous and Specific Inhibitors of Cruzain (without detergent); purified cruzain, Z-FR-AMC fluorescence, no detergent; Potency, µM, most hits filed as inhibitors; AID 1476, 2009; 200,000 tested, 2.3% active; also: nearly all actives have a fitted effect of over 40% in size
Target sequence (P25779 123-467 limits assumed): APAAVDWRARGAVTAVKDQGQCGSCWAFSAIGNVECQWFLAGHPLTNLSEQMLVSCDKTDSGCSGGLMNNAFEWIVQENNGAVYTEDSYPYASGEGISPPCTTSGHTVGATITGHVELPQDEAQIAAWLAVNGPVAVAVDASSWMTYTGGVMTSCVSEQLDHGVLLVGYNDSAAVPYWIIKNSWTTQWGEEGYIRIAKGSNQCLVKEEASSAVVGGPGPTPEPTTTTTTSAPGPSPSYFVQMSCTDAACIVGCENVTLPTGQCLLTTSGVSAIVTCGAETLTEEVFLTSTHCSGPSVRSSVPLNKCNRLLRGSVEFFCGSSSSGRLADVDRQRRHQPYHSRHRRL
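Detergent-free condition (0.00005% Triton X-100) in acetate buffer pH 5.5 with DTT. 1.5 nM enzyme and compound were pre-mixed 15 min, then 2 uM Z-FR-AMC substrate added; reaction progress from fluorescence change between first and third reads (60 s).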
Cruzain Triton – qHTS Assay for Promiscuous and Specific Inhibitors of Cruzain (with detergent) | Cruzipain (Trypanosoma cruzi), P25779 | purified cruzain, Z-FR-AMC fluorescence, 0.01% Triton | Potency, µM, most hits filed as inhibitors | 200,000 tested, 0.43% active | AID 1478, 2009; also: nearly all actives have a fitted effect of over 40% in size
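In this qHTS format, compounds are incubated with 1.5 nM cruzain for 15 min at room temperature before 2 uM Z-FR-AMC is added. Release of AMC is followed at 360/450 nm, and progress is taken as the 60 s fluorescence difference.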
Hits are given with their value. Calls follow the shape of the dose curve; as a rule, active = well fitted curve in the direction sought with a large enough effect; inconclusive = small, poorly fitted or top-dose-only effect, or another doubt; inactive = no such curve, though single readings can be large; an effect the other way counts as inactive or inconclusive.

Results for NCC1CCC(C(=O)O)CC1 (configuration not stated) ?
Cruzain inh noDet: inactive; Cruzain Triton: inactive

What do the screens show for `Cn1c(N)c(N2CCCCC2)c(=O)n(CC(=O)Nc2ccc(Cl)c(Cl)c2)c1=O`?
Cruzain inh noDet: inactive; Cruzain Triton: inactive

Results for COCCN1CN=C(Nc2nc(C)c3ccc(C)cc3n2)NC1 ?
Cruzain inh noDet: inactive; Cruzain Triton: inactive

Results for CC(=O)Nc1ccc2c(c1)nc(CCNC(=O)c1ccccc1)n2C ?
Cruzain inh noDet: inactive; Cruzain Triton: inactive

What do the screens show for `CC(=O)Oc1oc(-c2ccccc2)nc1/C=N/c1ccccn1`?
Cruzain inh noDet: 12.6µM; Cruzain Triton: 14.1µM

What do the screens show for `CCOCCCn1c(=N)c(C(=O)NCC2CCCO2)cc2c(=O)n3cc(C)ccc3nc21` (configuration not stated)?
Cruzain inh noDet: inconclusive; Cruzain Triton: inactive

How did COc1ccc(NC(=O)N(CCC(C)C)C(C)c2cccs2)c(OC)c1 (configuration not stated) do in these assays?
Cruzain inh noDet: inactive; Cruzain Triton: inactive

How did CCOC(=O)c1ccc(N2C(=O)c3[nH]nc(-c4ccc(C)cc4)c3C2c2ccc(O)c(OCC)c2)cc1 (configuration not stated) do in these assays?
Cruzain inh noDet: inconclusive; Cruzain Triton: inactive

Results for O=C(c1cccc(C(=O)N2CCN(c3ncccn3)CC2)c1)N1CCN(c2ncccn2)CC1 ?
Cruzain inh noDet: inactive; Cruzain Triton: inactive

What do the screens show for `CCCCCN1C(C(=O)c2ccccc2)=C(NC(C)=O)c2ccccc2S1(=O)=O`?
Cruzain inh noDet: inactive; Cruzain Triton: inactive

What do the screens show for `O=c1oc2c(CN3CCOCC3)c(O)c(Cl)cc2c2c1CCCC2`?
Cruzain inh noDet: inconclusive; Cruzain Triton: 28µM

Results for O=S(=O)(Nc1nc2ccccc2nc1N1CCc2ccccc2C1)c1ccc(Cl)cc1 ?
Cruzain inh noDet: inactive; Cruzain Triton: inactive

What do the screens show for `Cc1ccc2nc(/C(C#N)=C/c3ccc(-c4ccc(F)cc4F)o3)[nH]c2c1`?
Cruzain inh noDet: 10µM; Cruzain Triton: inactive

What do the screens show for `CCCCC[CH2][Hg][S]C1=C2N=CNC2NC(N)=N1` (configuration not stated)?
Cruzain inh noDet: inactive; Cruzain Triton: inactive

What do the screens show for `COC(=O)N1C(C2CC2)=Cc2ccccc2C1CC(C)=O` (configuration not stated)?
Cruzain inh noDet: inactive; Cruzain Triton: inactive

Results for O=C(Nc1ncc(Cc2cccc(Cl)c2)s1)C1CCCO1 (configuration not stated) ?
Cruzain inh noDet: inactive; Cruzain Triton: inactive

Results for Cc1ccc(Cl)cc1NC(=O)CSC1=Nc2ccccc2C2=NC(Cc3ccccc3)C(=O)N12 (configuration not stated) ?
Cruzain inh noDet: inactive; Cruzain Triton: inactive

Results for CC(C)(C)CC(=O)NCC(c1ccc2c(c1)OCO2)N1CCN(c2ccccc2)CC1 (configuration not stated) ?
Cruzain inh noDet: inactive; Cruzain Triton: inactive

Results for Cc1c(O)c(CN2CCCC2)cc2c3c(c(=O)oc12)CCC3 ?
Cruzain inh noDet: inconclusive; Cruzain Triton: inactive

What do the screens show for `CCSc1ccccc1C(=O)Nc1ccc(-c2nc3ccccc3s2)c(O)c1`?
Cruzain inh noDet: 7.9µM; Cruzain Triton: inactive

What do the screens show for `Cc1ccc(Cl)cc1NC(=O)C(Cc1ccccc1)NS(=O)(=O)c1cccc2nsnc12` (configuration not stated)?
Cruzain inh noDet: 25µM; Cruzain Triton: inactive

How did CCCCc1nc2ccccc2n2c(-c3ccc(OC)cc3)c3c(=O)n(C)c(=O)n(C)c3c12 do in these assays?
Cruzain inh noDet: inactive; Cruzain Triton: inactive

What do the screens show for `CCN(Cc1ccccc1)c1ccc(/C=N/NS(=O)(=O)c2cccc([N+](=O)[O-])c2)cc1`?
Cruzain inh noDet: 25µM; Cruzain Triton: inactive

What do the screens show for `O=S(=O)(c1ccccc1)c1nc(-c2ccco2)oc1NCc1ccccc1`?
Cruzain inh noDet: 25.1µM; Cruzain Triton: 22.4µM

What do the screens show for `O=c1[nH]c(SCc2ccc(F)cc2)nc2c1cnn2-c1ccc(F)cc1`?
Cruzain inh noDet: 16µM; Cruzain Triton: inactive

Results for COc1ccc(OCCn2cc(/C=N/NC(=O)c3ccncc3)c3ccccc32)cc1 ?
Cruzain inh noDet: inconclusive; Cruzain Triton: inactive

What do the screens show for `O=C(Nc1ccc(Cl)c(C(F)(F)F)c1)C(Cc1ccccc1)NS(=O)(=O)c1cccc2nsnc12` (configuration not stated)?
Cruzain inh noDet: 20µM; Cruzain Triton: inactive

What do the screens show for `C=CCCCCCCC=C`?
Cruzain inh noDet: inactive; Cruzain Triton: inactive

What do the screens show for `Cc1cc2cc(CNS(=O)(=O)c3ccc4ccccc4c3)ccc2n1C`?
Cruzain inh noDet: 25µM; Cruzain Triton: inactive

Results for O=P(O)(O)OC1[C@H](O)[C@H](OP(=O)(O)O)C(OP(=O)(O)O)[C@H](OP(=O)(O)O)[C@H]1O (some centres not stated) ?
Cruzain inh noDet: inactive; Cruzain Triton: inactive

How did CCCCCC1=C2CNC(C)(C(=O)OC)C=C2C(C)C1=O (configuration not stated) do in these assays?
Cruzain inh noDet: inactive; Cruzain Triton: inactive

Results for CCOC(=O)c1cc(-c2ccccc2)n(-c2cccc(C(=O)Nc3cccc(C(C)=O)c3)c2)c1C ?
Cruzain inh noDet: inconclusive; Cruzain Triton: inactive

Results for Cc1cccc(NC(=O)Cn2cc(C(=O)C3CCCCC3)c3ccccc32)c1 ?
Cruzain inh noDet: inactive; Cruzain Triton: inactive

Results for CN(C)c1ccc(CC(=O)c2nc3ccccc3s2)cc1 ?
Cruzain inh noDet: 20µM; Cruzain Triton: inactive

How did Cc1ccc(-n2c(=O)c3c(cnn3C)n(Cc3ccccc3F)c2=O)cc1 do in these assays?
Cruzain inh noDet: inactive; Cruzain Triton: inactive

How did O=C(CCc1ccccc1)N1CCc2c([nH]c3ccccc23)C1c1ccc(Cl)cc1 (configuration not stated) do in these assays?
Cruzain inh noDet: inconclusive; Cruzain Triton: inactive

Results for O=C(CCN1CCOCC1)c1ccc2c(c1)OCCO2 ?
Cruzain inh noDet: inactive; Cruzain Triton: inactive

How did CC(=O)c1cccc(-n2c(=O)c3c4c(sc3n(CC(=O)c3ccc(Cl)cc3)c2=O)CN(C(C)=O)CC4)c1 do in these assays?
Cruzain inh noDet: inactive; Cruzain Triton: inactive

How did CC(CCc1ccccc1)NC(=O)c1ccc(C(=O)NC(C)CCc2ccccc2)cc1 (configuration not stated) do in these assays?
Cruzain inh noDet: 25µM; Cruzain Triton: inactive

How did CCOc1ccccc1NC(=S)NC(=O)CCCOc1ccc(Cl)cc1Cl do in these assays?
Cruzain inh noDet: 20µM; Cruzain Triton: inactive

Results for COc1ccc(S(=O)(=O)Nc2ccccc2C(=O)Nc2nc(-c3ccc(F)cc3)cs2)cc1OC ?
Cruzain inh noDet: 20µM; Cruzain Triton: inactive

What do the screens show for `CCN(CC)S(=O)(=O)c1ccc(OC)c(NC(=O)c2cc([N+](=O)[O-])ccc2Cl)c1`?
Cruzain inh noDet: inactive; Cruzain Triton: inactive

What do the screens show for `CCOc1ccccc1-c1ccc(C(=O)O)s1`?
Cruzain inh noDet: inconclusive; Cruzain Triton: inactive

How did COc1cc(NC(=O)CC(C)n2nc(C)cc2C)cc(OC)c1 (configuration not stated) do in these assays?
Cruzain inh noDet: inactive; Cruzain Triton: inactive

What do the screens show for `CCOC(=O)c1cc(-c2ccc(C)cc2)n(CC(=O)Nc2ccc(OC)cc2OC)c1C`?
Cruzain inh noDet: inactive; Cruzain Triton: inactive

How did O=C(O)CCCC/C=C\C[C@@H](O)/C=C/C=C/C=C\[C@@H](O)CCCC(=O)O do in these assays?
Cruzain inh noDet: 4µM; Cruzain Triton: 13µM

How did N#C/C(=C\C=C\c1ccccc1)c1nc(-c2ccc3c(c2)OCO3)cs1 do in these assays?
Cruzain inh noDet: 25.1µM; Cruzain Triton: inactive

Results for O=C(/C=C\c1ccc2c(c1)OCO2)NC1CC(=O)N(c2ccc(Cl)cc2)C1 (configuration not stated) ?
Cruzain inh noDet: inactive; Cruzain Triton: inactive
